Several values for one entry are separate records, joined by “and”; a condition that tells them apart may be missing. Equal entries are not always repeated. Out of some 5,500 compounds screened, about 2,000 (36%) were called active. Roughly 18% stayed inconclusive and do not appear here. Rule as the data show it: active = normalized growth mostly below about 0.91 (no sharp cut-off); inconclusive = no clear call, values can overlap the other calls; inactive = mostly above about 0.92. The list shows a part of the results.
Assay: chemical genetic growth profiling, strain panel (AID 1159580);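 also: tested at 20 µM; growth read once vehicle control cultures reached saturation at 30 °C; 1 = growth at the plate median or of vehicle wells; lower values mean less growth of the strain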
Details: S. cerevisiae deletion strains, growth OD

Measured: normalized growth

CO[C@]12C[C@@H](COC(=O)c3cncc(Br)c3)CN(C)[C@@H]1Cc1cn(C)c3cccc2c13
inactive: locus YAL013W, strain DEP1, stronger effect = lower value 1.01 | locus YAL021C, strain ccr4, stronger effect = lower value 0.973 | locus YAL026C, strain drs2, stronger effect = lower value 1 | locus YAL030W, strain snc1, stronger effect = lower value 1 | locus YBL061C, strain skt5, stronger effect = lower value 0.996 | locus YBR009C, strain hhf1, stronger effect = lower value 0.991 | locus YBR021W, strain FUR4, stronger effect = lower value 0.913 | locus YBR023C, strain chs3, stronger effect = lower value 0.979 | locus YBR171W, strain sec66, stronger effect = lower value 0.983 | locus YBR229C, strain ROT2, stronger effect = lower value 1 | locus YBR231C, strain swc5, stronger effect = lower value 0.951 | locus YBR279W, strain paf1, stronger effect = lower value 0.998 | locus YCL011C, strain gbp2, stronger effect = lower value 0.983 | locus YCL016C, strain dcc1, stronger effect = lower value 0.998 | locus YCL029C, strain bik1, stronger effect = lower value 1.02 | locus YCL069W, strain vba3, stronger effect = lower value 0.998 | locus YCR088W, strain abp1, stronger effect = lower value 1 | locus YDL005C, strain med2, stronger effect = lower value 0.979 | locus YDL035C, strain GPR1, stronger effect = lower value 0.99 | locus YDL040C, strain nat1, stronger effect = lower value 0.995 | locus YDL074C, strain BRE1, stronger effect = lower value 0.978 | locus YDL101C, strain DUN1, stronger effect = lower value 1.01 | locus YDL134C, strain PPH21, stronger effect = lower value 0.995 | locus YDL185W, strain tfp1, stronger effect = lower value 1 | locus YDL192W, strain arf1, stronger effect = lower value 1.01 | locus YDR001C, strain nth1, stronger effect = lower value 0.994 | locus YDR069C, strain doa4, stronger effect = lower value 0.966 | locus YDR101C, strain arx1, stronger effect = lower value 1 | locus YDR137W, strain rgp1, stronger effect = lower value 1.12 | locus YDR150W, strain NUM1, stronger effect = lower value 0.999 | locus YDR159W, strain sac3, stronger effect = lower value 1.01 | locus YDR162C, strain NBP2, stronger effect = lower value 1 | locus YDR195W, strain ref2 0.943 | locus YDR297W, strain sur2, stronger effect = lower value 0.987 | locus YDR318W, strain mcm21, stronger effect = lower value 1 | locus YDR334W, strain swr1, stronger effect = lower value 1 | locus YDR335W, strain msn5, stronger effect = lower value 0.986 | locus YDR388W, stronger effect = lower value 1 | locus YDR392W, strain spt3, stronger effect = lower value 0.93 | locus YDR502C, strain sam2, stronger effect = lower value 1 | locus YEL003W, strain gim4, stronger effect = lower value 0.988 | locus YEL037C, strain rad23, stronger effect = lower value 0.995 | locus YEL061C, strain CIN8 (second series), stronger effect = lower value 0.987 | locus YEL061C, strain CIN8, stronger effect = lower value 0.997 | locus YER015W, strain faa2, stronger effect = lower value 0.996 | locus YER016W, strain bim1, stronger effect = lower value 1 | locus YER110C, stronger effect = lower value 1.01 | locus YER111C, strain swi4, stronger effect = lower value 1.01 | locus YER155C, strain BEM2 (second series), stronger effect = lower value 0.912 | locus YER155C, strain BEM2, stronger effect = lower value 0.998 | locus YER167W, strain BCK2, stronger effect = lower value 1 | locus YFR010W, strain ubp6, stronger effect = lower value 0.99 | locus YGL078C, strain dbp3, stronger effect = lower value 1 | locus YGL086W, strain mad1, stronger effect = lower value 1 | locus YGL167C, strain pmr1, stronger effect = lower value 0.996 | locus YGL173C, strain kem1, stronger effect = lower value 0.989 | locus YGL227W, strain vid30, stronger effect = lower value 0.994 | locus YGL240W, strain doc1, stronger effect = lower value 0.95 | locus YGL248W, strain PDE1, stronger effect = lower value 1.01 | locus YGL253W, strain hxk2, stronger effect = lower value 0.998 | locus YGR078C, strain PAC10, stronger effect = lower value 0.974 | locus YGR135W, strain pre9, stronger effect = lower value 0.993 | locus YGR229C, strain SMI1, stronger effect = lower value 1 | locus YGR252W, strain gcn5, stronger effect = lower value 0.869 | locus YHR013C, strain ard1, stronger effect = lower value 1.02 | locus YHR027C, strain rpn1, stronger effect = lower value 0.988 | locus YHR030C, strain SLT2, stronger effect = lower value 1.01 and 0.979 | locus YHR079C, strain IRE1 (second series), stronger effect = lower value 1.01 | locus YHR079C, strain IRE1, stronger effect = lower value 0.957 | locus YHR094C, strain hxt1, stronger effect = lower value 1 | locus YHR129C, strain ARP1, stronger effect = lower value 1.02 | locus YHR142W, strain chs7, stronger effect = lower value 1.01 | locus YHR200W, strain rpn10, stronger effect = lower value 1 | locus YIL066C, strain RNR3, stronger effect = lower value 1 | locus YIL073C, strain SPO22, stronger effect = lower value 1 | locus YIL125W, strain kgd1, stronger effect = lower value 1.01 | locus YIR030C, strain dcg1, stronger effect = lower value 1.01 | locus YJL092W, strain hpr5, stronger effect = lower value 1 | locus YJL095W, strain BCK1 (second series), stronger effect = lower value 1 | locus YJL095W, strain BCK1, stronger effect = lower value 0.996 and 0.967 | locus YJL115W, strain asf1, stronger effect = lower value 0.991 | locus YJL129C, strain trk1, stronger effect = lower value 0.982 | locus YJL134W, strain LCB3, stronger effect = lower value 1 | locus YJL154C, strain vps35, stronger effect = lower value 0.981 | locus YJL164C, strain tpk1, stronger effect = lower value 0.997 | locus YJL166W, strain qcr8, stronger effect = lower value 0.972 | locus YJL168C, strain set2, stronger effect = lower value 1 | locus YJL187C, strain SWE1 (second series), stronger effect = lower value 1.01 | locus YJL187C, strain SWE1, stronger effect = lower value 0.996 | locus YJR043C, strain POL32, stronger effect = lower value 1.01 | locus YJR066W, strain TOR1, stronger effect = lower value 0.897

— PubChem BioAssay AID1159580 (chemical genetic matrix, 2015)
